Screening data deposited in PubChem by National Center for Advancing Translational Sciences (NCATS).
In the library only some 2% were active in any assay of this set; here they are far more common.
Rango release inh = qHTS Assay for Inhibitors of RanGTP induced Rango (Ran-regulated importin-beta cargo) - Importin beta complex dissociation | Snurportin-1 (Homo sapiens) + GTP-binding nuclear protein Ran (Homo sapiens) + Importin … | Biochemical FRET Rango-importin beta, RanGTP-induced dissociation | Potency, µM (top dose mostly 46.1 µM), for the others: top-dose activity change, negative = inhibition | 340,000 tested, 0.071% active | AID 540253, 2011; calls by dose curve; further: % of control where 0% means no effect; nearly all actives have a fitted effect of over 45% in size
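Two FRET readings bracket the reaction: one 5 min after compound meets Rango–importin beta, another 45 min after RanGTP-RCC1 (0.6 uM Ran, 0.2 uM RCC1, 2 mM GTP) is added. Only the second defines inhibition.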
S-ASM inh = Inhibitors of Secretory Acid Sphingomyelinase (S-ASM): qHTS. AID 504937, 2011. placental ASM, HMU-PC fluorogenic substrate, 60 min. Potency, µM (series often up to 57.5 µM), for inactives: top-dose activity change, negative = inhibition, most hits filed as inhibitors. 340,000 tested, 0.006% active
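Steps: dispense placental human ASM, pin compound, wait 10 min at room temperature, add HMU-PC0 substrate at 9 uM final, incubate 60 min at 37 °C, add stop solution raising pH to 10, read fluorescence.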
TDP-43 yeast inh = qHTS of TDP-43 Inhibitors; Potency, µM (doses to about 46.1 µM), for inactives: at the highest dose growth rescue (activation), usual class: activators; 410,000 tested, 1.8% active; TDP-43 expressing yeast growth rescue, BacTiter-Glo, 24 h; AID 652104, 2013; further: % of control where 0% means no effect; nearly all actives have a fitted effect of over 50% in size
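Luminescence from BacTiter-Glo reports growth of TDP-43-expressing yeast after 24 hr at 30 deg C with compound. Cells were raffinose-pregrown to mid-log, then seeded in galactose medium at OD600=0.02.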
Abeta yeast res = qHTS for compounds that reverse cellular toxicity of Amyloid beta (A-beta) peptide in yeast: Primary Screen; Potency, µM (series often up to 46.1 µM), hits mostly activators; yeast expressing A-beta42, growth rescue, OD600, 48 h; response scale: 0% DMSO, 100% iron-clioquinol control; AID 1347071, 2019; 410,000 tested, 0.063% active; further: nearly all actives have a fitted effect of over 55% in size
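Yeast growth medium received pinned compounds, then yeast cells expressing toxic A-beta were added; plates incubated at 30 C for 48 hr. Growth read as absorbance at 600 nm, normalized to DMSO and equimolar FeCl3 plus clioquinol controls.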
aSyn rescue = qHTS of alpha-syn Inhibitors | Potency, µM (top dose mostly 46.1 µM), for inactives: at the highest dose growth rescue (activation), actives largely listed as activators | 370,000 tested, 0.14% active | Yeast expressing alpha-synuclein, growth rescue, BacTiter-Glo, 24 h; further: % of control where 0% means no effect; nearly all actives have a fitted effect of over 65% in size
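Screening used galactose-induced yeast with toxic alpha-synuclein levels, exposed to compound for 24 hr at 30 deg C. Cell growth, read with BacTiter-Glo luminescence, gave the measured signal.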
Rango-impB inh = qHTS Assay for Inhibitors of Rango (Ran-regulated importin-beta cargo) - Importin beta complex formation | Importin subunit beta-1 (Homo sapiens), Q14974 | Rango CFP/YFP FRET sensor + importin beta, 45 min | Potency, µM (series often up to 92.2 µM), for the others: at the top dose inhibition of complex formation | 340,000 tested, 0.031% active | AID 540263, 2011; calls by dose curve;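 further: 0% = DMSO wells and 100% = buffer wells lacking importin beta; nearly all actives have a fitted effect of over 15% in size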
Target sequence (Q14974 whole entry, looked up): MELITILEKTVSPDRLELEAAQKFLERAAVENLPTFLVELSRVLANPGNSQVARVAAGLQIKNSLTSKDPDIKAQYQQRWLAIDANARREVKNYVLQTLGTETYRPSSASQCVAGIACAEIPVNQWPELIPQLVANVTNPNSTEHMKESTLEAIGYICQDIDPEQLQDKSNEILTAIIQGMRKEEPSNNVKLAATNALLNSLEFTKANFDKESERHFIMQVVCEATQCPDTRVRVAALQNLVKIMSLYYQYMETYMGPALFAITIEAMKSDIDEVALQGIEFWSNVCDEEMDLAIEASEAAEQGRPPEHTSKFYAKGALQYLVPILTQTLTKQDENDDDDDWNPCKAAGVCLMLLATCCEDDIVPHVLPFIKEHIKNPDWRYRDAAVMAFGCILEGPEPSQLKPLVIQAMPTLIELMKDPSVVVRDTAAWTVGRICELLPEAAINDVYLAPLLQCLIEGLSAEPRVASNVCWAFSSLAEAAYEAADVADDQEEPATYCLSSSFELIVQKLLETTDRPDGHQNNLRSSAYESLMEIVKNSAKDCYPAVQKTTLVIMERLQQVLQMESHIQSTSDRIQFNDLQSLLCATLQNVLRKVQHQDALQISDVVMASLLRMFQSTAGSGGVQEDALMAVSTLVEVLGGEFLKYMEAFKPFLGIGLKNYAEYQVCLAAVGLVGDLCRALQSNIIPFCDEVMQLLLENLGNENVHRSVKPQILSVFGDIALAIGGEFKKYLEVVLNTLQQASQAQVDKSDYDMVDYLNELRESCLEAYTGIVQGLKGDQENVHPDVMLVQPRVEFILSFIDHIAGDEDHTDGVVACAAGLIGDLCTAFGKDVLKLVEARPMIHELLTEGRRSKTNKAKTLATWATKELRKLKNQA
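Inhibition scored from the CFP 486 nm/YFP 530 nm FRET ratio 45 min after adding 0.125 microM importin beta to 50 nM Rango biosensor preincubated 5 min with compound (room temperature, PBS with DTT, Tween-20, BSA). No-importin wells as positive control.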
* hit, by the source's call; i = inactive; ? = inconclusive; nt = no result shown; [ ] = remark or other dose. Unless noted, the call rests on the fitted dose curve; in most records, active means well fitted curve in the direction sought with a large enough effect; inconclusive means small, poorly fitted or top-dose-only effect, or another doubt; inactive means no such curve, though single readings can be large; an effect the other way counts as inactive or inconclusive. Potency means the concentration at half of the fitted maximal effect.

SMILES | Rango release inh | S-ASM inh | TDP-43 yeast inh | Abeta yeast res | aSyn rescue | Rango-impB inh
S=C(NCCNC(=S)Nc1ccccc1)Nc1ccccc1 | 2% | 3% | 24% | i | 3% | 0%
Cn1c(N)c(C(=O)COC(=O)C2CCC(C(C)(C)C)CC2)c(=O)n(C)c1=O (stereo not given) | ? | -17% | 35µM* | i[9.22 µM] | 3% | 2%
CN1C(=O)/C(=C/c2cccc(Cl)c2)Sc2ccc(C(=O)N3CCOCC3)cc21 | 5% | -11% | 20µM* | i | 16% | -2%
CC1C(=O)N(Cc2cn(Cc3ccco3)nn2)CCS(=O)(=O)N1Cc1ccc(-c2ccc(Cl)cc2)cc1 (stereo not given) | nt | nt | 35µM* | i | 3% | nt
Cc1csc(NC(=O)c2sccc2C)n1 | 5% | 1% | -30% | i | -36% | -5%
COc1cccc(-c2cnc3c(NC=O)cc(-c4ccc(N(C)C)cc4)cn23)c1 | nt | nt | 20µM* | i | -9% | nt
CN(C(=O)CSc1nc2ccccc2[nH]1)c1ccc(F)cc1 | nt | nt | 33% | i | nt | nt
COc1ccc(-c2nnc3c4ccccc4c(-c4ccccc4)nn23)cc1 | nt | nt | 13% | i | nt | nt
CCCCNC(=O)CN1C(=O)c2c(c3ccccc3n2C)C1c1ccc(OC)cc1 (stereo not given) | nt | nt | 0% | i | nt | nt
Cc1cccc(Nc2ncnc3c2cnn3C)c1 | -11% | -7% | ? | i | -9% | 4%
Cc1nc(-c2cccc(F)c2)sc1CCNC(=O)Cc1ccc(F)cc1 | nt | nt | ? | i | nt | nt
O=C(NCc1ccco1)/C(=C/c1cccc(C(F)(F)F)c1)c1nc2ccccc2[nH]1 | ? | 23% | 10% | i | 1% | ?
Cc1ccccc1N1CC(c2nc3ccccc3n2CCC2CCCCC2)CC1=O (stereo not given) | nt | nt | 22µM* | i | nt | nt
COc1cc2c(=O)c(S(=O)(=O)c3ccccc3)cn(CC(=O)Nc3ccccc3C)c2cc1OC | nt | nt | 15% | i | nt | nt
CC1(C)Oc2ccc(NC(=O)C3COc4ccccc4O3)cc2O1 (stereo not given) | -8% | -1% | 10µM* | i | -28% | 0%
CC(C)CC(=O)Nc1nc2c(s1)CC(C(C)(C)C)CC2 (stereo not given) | nt | nt | 7% | i | nt | nt
CCOc1ccc(C(=O)CC(NCc2cccs2)C(=O)O)cc1 (stereo not given) | -18% | -1% | -16% | i | 11µM* | -1%
COc1ccc(-c2coc3c(C(=O)Nc4cccnc4)cccc23)c(C)c1 | nt | nt | 18µM* | i | -13% | nt
CCOC(=O)c1c(NC(=O)c2cc3nc(-c4ccc(OC)cc4)cc(C(F)(F)F)n3n2)sc(C)c1C | nt | nt | -16% | i | nt | nt
Cn1c(/C(C#N)=C/c2ccccc2Br)nc2ccccc21 | nt | nt | 11µM* | i | nt | nt
COc1ccc(OC)c2sc(NNC(=O)C3COc4ccccc4O3)nc12 (stereo not given) | 0% | 8% | 6.3µM* | ? | 5% | -3%
CC(=O)Nc1cc(-c2ccccc2N(C)C)cn2c(-c3cccc(C(F)(F)F)c3)cnc12 | nt | nt | 25µM* | i | ? | nt
COc1ccc(Br)cc1/C=C/C(=O)c1ccc(NC(C)=O)cc1 | -15% | -3% | 18µM* | i | -8% | 6%
O=c1ccc(-c2ccccc2)nn1Cc1ccccc1 | 1% | -2% | 22µM* | i | -1% | 1%
Cc1cccc(Cn2c(=O)oc3ccc(C)cc32)c1 | -4% | -3% | 20µM* | i | 4% | 0%
SMILES | Rango release inh | S-ASM inh | TDP-43 yeast inh | Abeta yeast res | aSyn rescue | Rango-impB inh
Cc1ccccc1C(=O)n1nc(-c2ccco2)nc1NCc1ccc(Cl)cc1 | nt | nt | 5% | i | nt | nt
NC(=S)NN=C(c1ccccc1)c1ccccc1 | 4% | -1% | 13µM* | ? | -22% | -1%
CCn1c2ccccc2c2cc(/C=N/NC(=O)c3ccccc3)ccc21 | 18% | 56% | 11µM* | i | 5% | ?
COc1ccc(/C=C(/C(=O)c2cccs2)N2C=CC=CC2=C(C#N)C#N)cc1 | ? | 14% | ? | i | 18µM* | ?
CCCOc1ccc(NC(=O)CC2C(=O)N(c3ccccc3)C(=O)N2Cc2ccc(F)cc2)cc1 (stereo not given) | nt | nt | -4% | i | nt | nt
CCn1cc(C(=O)OCC(=O)OC2CC(C)CCC2C(C)C)c(=O)c2ccc(C)nc21 (stereo not given) | 8% | -24% | 22µM* | i | 0% | 3%
CCCOc1ccc(F)cc1-c1cc(C(=O)Nc2ccc(OC)cc2C)[nH]n1 | nt | nt | 25µM* | i | -9% | nt
O=C(c1ccc(Cl)cc1)n1nc(-c2ccccc2)nc1NCc1ccco1 | nt | nt | 23% | i | nt | nt
O=S(=O)(c1cc(Br)ccc1Br)N1CCCCCC1 | 16% | 4% | 7.9µM* | i | 4% | 2%
O=C(CSc1ccc2ccccc2n1)NC1CC1 | 0% | 4% | -19% | i | 14% | 1%
Cc1cc(C)c2c(CCl)cc(=O)oc2c1 | 15% | -2% | 7.1µM* | i | 0% | 1%
Cc1ccc(-n2nnnc2-c2ccccc2Br)cc1 | 24% | 3% | 23% | i | ? | -3%
COCCn1c(CN2CCN(c3cccc(Cl)c3)CC2)nc2c1c(=O)n(C)c(=O)n2C | 1% | -4% | 27% | i | 8% | -3%
C#Cc1ccc(NC(=O)C2(C)CCN2C(=O)Cc2ccc(C(C)C)cc2)cc1 (stereo not given) | nt | nt | 35µM* | i | 13% | nt
CCOC(=O)c1c(NC(=O)c2cc(=O)c3cc(Cl)ccc3o2)sc(C)c1C | nt | nt | 19% | i | nt | nt
O=C(NCC1(c2ccccc2)CCCC1)C(=O)NCC1(c2ccccc2)CCCC1 | -1% | 4% | -4% | i | -8% | -1%
CC(=O)Nc1cc(-c2cccc(NS(C)(=O)=O)c2)cn2c(-c3cccc(C(F)(F)F)c3)cnc12 | nt | nt | 29% | i | 11% | nt
Cc1cccc(Nc2nc(Nc3cccc(C)c3)nc(N3CCOCC3)n2)c1 | nt | nt | 16µM* | i | nt | nt
CC1(C(=O)NCc2ccc(Cl)cc2)CCN1C(=O)Cc1ccc(Cl)cc1Cl (stereo not given) | nt | nt | 32µM* | i | ? | nt
CSc1nnc2ccc(-c3ccccn3)nn12 | 1% | 0% | 17% | i | -5% | 1%
CCOC(=O)c1cnc2c(ccc3ccccc32)c1Nc1ccccc1OCC | nt | nt | 13% | i | nt | nt
COc1cc2[nH]c(=O)n(Cc3ccc(C(=O)NCc4ccccc4)cc3)c(=O)c2cc1OC | nt | nt | -1% | i | nt | nt
CN1CCN(CCCNC(=O)c2cnn(-c3ccc(F)cc3)c2-n2cccc2)CC1 | nt | nt | 23% | i | 1% | nt
Clc1ccc(Nc2nc(C3CC3)cs2)cc1 | -2% | 1% | 14µM* | i | 2% | -3%
